# In the supplement of paper PMC3414501:
# Counter-ions that a name gives are not always drawn. A number with no mark means an inactive call.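 How the source made its calls: active = HIS4 sensitivity z-score above 5 vs DMSO controls; inactive = score 5 or below.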
# Test system: S. cerevisiae NKY1551 his4x/his4B, sporulating
# Experiment: HIS4 meiotic recombination assay sensitivity score (z-score vs DMSO controls); higher = stronger inhibition of sporulation/recombination, active = hit call of the paper
# Conditions: stock concentration (mM, diluted 1:100): 7.7
# Experimental: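 NIH Clinical Collection compounds were added 1:100 from stock (about 100 µM final) to S. cerevisiae. Growth: average doubling time (AvgG) over 24 h of BY4741 (wild-type) or AD1-9 (drug-efflux-pump deficient) in rich media. HIS4: the his4x/his4B heteroallelic recombination reporter strain (SK1) was sporulated 5 h with compound at 30°C, then colony density was read on -his plates after 48 h. Sensitivity score = (compound − mean of 8 DMSO controls)/SD of DMSO controls. Hit cutoffs are >2 for growth and >5 for sporulation.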
row,Structure (SMILES),HIS4 meiotic recombination assay sensitivity score
1,CCC(COC(=O)c1cc(OC)c(OC)c(OC)c1)(c1ccccc1)N(C)C (stereo not drawn) [Trimebutine maleate],-1.28

# Same assay, conditions: stock concentration (mM, diluted 1:100): 8.6
row,Structure (SMILES),HIS4 meiotic recombination assay sensitivity score
1,CCOC(=O)C1(c2ccccc2)CCN(CCC(C#N)(c2ccccc2)c2ccccc2)CC1 [Diphenoxylate],0.41

# Same assay, conditions: stock concentration (mM, diluted 1:100): 8.7
row,Structure (SMILES),HIS4 meiotic recombination assay sensitivity score
1,CC(NC(C)(C)C)C(=O)c1cccc(Cl)c1 (stereo not drawn) [Bupropion hydrochloride],1.07

# Same assay, conditions: stock concentration (mM, diluted 1:100): 8.9
row,Structure (SMILES),HIS4 meiotic recombination assay sensitivity score
1,COc1ccc(C(CN(C)C)C2(O)CCCCC2)cc1 (stereo not drawn) [Venlafaxine hydrochloride],1

# Same assay, conditions: stock concentration (mM, diluted 1:100): 9
row,Structure (SMILES),HIS4 meiotic recombination assay sensitivity score
1,Cc1ncc2n1-c1ccc(Cl)cc1C(c1ccccc1F)=NC2 [Midazolam hydrochloride],4.65

# Same assay, conditions: stock concentration (mM, diluted 1:100): 10
row,Structure (SMILES),HIS4 meiotic recombination assay sensitivity score
1,CN1C(=O)CN=C(c2ccccc2)c2cc(Cl)ccc21 [Diazepam],2.18
2,CN1C(=O)COc2c(C(=O)NC3CN4CCC3CC4)cc(Cl)cc21 (stereo not drawn) [Azasetron],1.08
3,CNCC(O)c1ccc(O)cc1 (stereo not drawn) [Synephrine],-1.28
4,COc1ccc(CCN)cc1OC [Homoveratrylamine],-1.74
5,COC(=O)N1CCN(C(=O)Cc2ccc(Cl)c(Cl)c2)C(CN2CCCC2)C1 (stereo not drawn),-0.89
6,NC1=NC(=O)C(c2ccccc2)O1 (stereo not drawn) [Pemoline],-0.78
7,C=C1C[C@@H]2[C@H](CC[C@]3(C)C(=O)CC[C@@H]23)[C@@]2(C)C=CC(=O)C=C12 [Exemestane],3.99
8,O=c1c2ccccc2[se]n1-c1ccccc1 [Ebselen],-0.37
9,CCN(CC)CCOC(=O)C(O)(c1ccccc1)c1ccccc1 [Benactyzine hydrochloride],-0.53
10,C[C@]12CC[C@H](O)CC1=CC[C@@H]1[C@@H]2CC[C@]2(C)C(=O)CC[C@@H]12 [Dehydroepiandrosterone],3.07
11,Oc1ccc2c3c1O[C@H]1c4[nH]c5ccccc5c4C[C@@]4(O)[C@@H](C2)N(CC2CC2)CC[C@]314 [Naltrindole],-0.51
12,C#CCN(C)[C@H](C)Cc1ccccc1 [Selegiline],0.06
13,NC(=O)C[S+]([O-])C(c1ccccc1)c1ccccc1 (stereo not drawn) [Modafinil],-0.33
14,CC[C@@H]1C=CC=CC[C@H](C)[C@@H](O)[C@@H](C)C(=O)[C@H](C)[C@@H](O)[C@H](C)C(=O)[C@H](C)[C@@H](O)[C@H](C)C=CC(=O)O[C@H]2[C@@H](C)[C@@H](CC1)O[C@@]1(CC[C@@H](C)[C@@H](C[C@H](C)O)O1)[C@@H]2C [Oligomycin c],0.21
15,O=C1CN=C(c2ccccc2)c2cc([N+](=O)[O-])ccc2N1 [Nitrazepam],-0.13
16,c1ccc(Cn2ccnc2)cc1 [1-Benzylimidazole],-0.23
17,CNC(=O)Oc1ccc2c(c1)[C@]1(C)CCN(C)[C@@H]1N2C [Physostigmine],-0.16
18,CCCN1C[C@H](CSC)C[C@@H]2c3cccc4[nH]cc(c34)C[C@H]21 [Pergolide mesylate],-0.45
19,C[C@H]1CCC[C@H](O)CCCCCc2cc(O)cc(O)c2C(=O)O1 [Zeranol],-1.27
20,NCCc1ccccn1 [2-(2-aminoethyl)pyridine],-0.1
21,FC(F)(F)c1cccc(N2CCNCC2)c1,8.84 (active)
22,c1cncc([C@@H]2CCCN2)c1 [Nornicotine],-1.18

# Same assay, conditions: stock concentration (mM, diluted 1:100): 10.1
row,Structure (SMILES),HIS4 meiotic recombination assay sensitivity score
1,C[C@]12CC[C@H](O)CC1=CC[C@@H]1[C@@H]2CC[C@@]2(C)[C@H]1CC[C@]2(C)O [Methylandrostenediol],-1.02
2,C[C@]12CCC(=O)C[C@@H]1CC[C@@H]1[C@@H]2CC[C@@]2(C)[C@H]1CC[C@]2(C)O [Mestanolone],-0.62
3,C[C@]12C/C(=C/O)C(=O)C[C@@H]1CC[C@@H]1[C@@H]2CC[C@@]2(C)[C@H]1CC[C@]2(C)O [Oxymetholone],8.48 (active)
4,C=C(C)CN1CC[C@]23c4c5ccc(O)c4O[C@H]2c2[nH]c4ccccc4c2C[C@@]3(O)C1C5,3.9
5,COc1ccc2[nH]cc(C3=CCNCC3)c2c1,3.92

# Same assay, conditions: stock concentration (mM, diluted 1:100): 19.9
row,Structure (SMILES),HIS4 meiotic recombination assay sensitivity score
1,Cc1ccc(-c2nc3ccc(C)cn3c2CC(=O)N(C)C)cc1 [Zolpidem tartrate],0.04
